For 37 compounds, inhibition results are on record in PubChem BioAssay AID504710 (Sanford-Burnham Center for Chemical Genomics, 2011).

Unmarked numbers belong to inactive results. Active and inactive are the calls of the source.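 Rule for the calls: active = inhibition reaching about 16% in any single replicate (limit read from the data); inactive = the rest.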

The target of this test is Hexokinase HKDC1 (Homo sapiens) (UniProt Q2TB90). The test is described as follows: compounds lowering human HKDC1 activity – biochemical, single concentration, confirmation (AID 504710). Particulars: recombinant HKDC1, G6PDH/diaphorase/resazurin fluorescence; at 20 µM; hits give high values. A general note: The colour change of resazurin is a common sign of viable cells or microbes.
Chain of Hexokinase HKDC1 (Homo sapiens) (Q2TB90 whole entry, looked up): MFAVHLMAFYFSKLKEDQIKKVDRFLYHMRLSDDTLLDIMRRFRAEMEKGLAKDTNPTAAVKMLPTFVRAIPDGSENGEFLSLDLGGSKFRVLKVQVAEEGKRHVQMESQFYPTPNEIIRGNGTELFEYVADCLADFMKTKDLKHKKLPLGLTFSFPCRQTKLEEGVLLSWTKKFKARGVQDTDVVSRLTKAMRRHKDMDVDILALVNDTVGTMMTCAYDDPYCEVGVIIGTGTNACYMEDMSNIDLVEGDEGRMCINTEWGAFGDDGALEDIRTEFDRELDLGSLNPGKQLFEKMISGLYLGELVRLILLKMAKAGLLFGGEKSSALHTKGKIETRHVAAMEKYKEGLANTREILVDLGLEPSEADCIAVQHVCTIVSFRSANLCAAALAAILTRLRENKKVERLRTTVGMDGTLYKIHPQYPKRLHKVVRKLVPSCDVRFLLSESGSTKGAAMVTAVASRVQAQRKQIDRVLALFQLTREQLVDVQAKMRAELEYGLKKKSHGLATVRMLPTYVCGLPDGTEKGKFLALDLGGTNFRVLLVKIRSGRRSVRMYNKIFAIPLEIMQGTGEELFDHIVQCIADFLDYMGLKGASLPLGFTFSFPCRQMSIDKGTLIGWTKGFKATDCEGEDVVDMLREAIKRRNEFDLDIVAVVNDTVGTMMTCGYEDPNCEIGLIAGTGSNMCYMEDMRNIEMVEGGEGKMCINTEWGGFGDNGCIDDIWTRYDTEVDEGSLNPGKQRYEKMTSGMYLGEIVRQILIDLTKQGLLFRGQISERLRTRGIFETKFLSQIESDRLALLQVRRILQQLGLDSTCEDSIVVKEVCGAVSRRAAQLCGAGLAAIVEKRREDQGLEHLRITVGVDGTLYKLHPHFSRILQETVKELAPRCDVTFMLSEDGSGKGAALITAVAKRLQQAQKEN
By inhibition is commonly meant the relative decrease from the control value, in per cent. For `O=C(NCCc1ccccc1)c1cnn2c(C(F)F)cc(C3CC3)nc12`, the inhibition was 59.8% (active).

For the compound `O=C(NC1=CC(=O)c2ccccc2C1=O)c1ccccc1`, the inhibition is 69.9% (active). On to `COC1=C(OC)C(=O)C(Sc2ccc3ccccc3c2)=CC1=O`, for which the inhibition is 71.3% (active).

`COC(=O)c1ccc(NCc2cc(O)ccc2O)cc1`: the inhibition was 65.1% (active). Regarding `O=C(NNC(=S)Nc1ccc(Cl)c(Cl)c1)c1ccccn1`, the inhibition is -74.1%. In the case of `CCCc1nc2oc3c(NCCOCCO)ncnc3c2c2c1COC(C)(C)C2`, the inhibition was 41.7% (active). Consider `Cc1ccc(N=Cc2cc(Cc3ccccc3Cl)cc([N+](=O)[O-])c2O)c(O)c1`, for which the inhibition was 30.2% (active).

Regarding `Cc1ccc2oc(=O)c3cnn(CC(=O)N4CCCCCC4)c3c2c1`, the inhibition is -63.5%.

Regarding `O=C1C=C(c2c(O)ccc3ccccc23)c2ccccc2C1=O`, the inhibition was 78.1% (active). As for `O=S(=O)(c1ccc(NC(=S)NN=C(Cc2ccccc2)Cc2ccccc2)cc1)N1CCOCC1`, the figure is -43.9%; as for `Cc1ccc(C)c(S(=O)(=O)Nc2cc(SCC(=O)O)c(O)c3ccccc23)c1`, 55.2% (active); as for `CC(=O)C1=C(c2ccccc2)N(C(C)=O)n2c(C)nnc2S1`, -125%. On to `CC(C)c1nc2oc3c(=O)[nH]cnc3c2c2c1COC(C)(C)C2`, for which the inhibition is 48.4% (active). Consider `NC1=C(Cl)C(=O)c2ccc(S(N)(=O)=O)cc2C1=O`, for which the inhibition is -42.9%. As for `O=C1C=C(N2CCOCC2)c2ccccc2C1=O`, the inhibition was 79.4% (active). `CCc1ccc(S(=O)(=O)/N=C2/C=C(Sc3ncn[nH]3)C(=O)c3ccccc32)cc1`: the inhibition was 73% (active). Regarding `CCc1nc2sc3c(=O)[nH]cnc3c2c2c1CSC(C)(C)C2`, the inhibition is 30.5% (active). For `Cc1cc(C)n2nc(SCc3nnc(SCc4ccccc4Cl)s3)nc2n1`, the inhibition was 43% (active). Regarding `CCN(CC)CCNc1cc(C)nc2c1C(=O)C(=O)C=C2N1CCCCC1`, the inhibition is 57.9% (active). Take `CCOC(=O)c1c(C)[nH]c(C2=NNC(=Nc3ccccc3)SC2)c1C`: the inhibition was -141%.

With `CCOC(=O)C1=C(Cc2ccc(OC)cc2)C(=O)c2ccccc2C1=O`, the inhibition is 55.8% (active). Take `CCOC(=O)c1ccc(NC(=O)CSc2ccc(-c3ccccn3)nn2)cc1`: the inhibition is 31.3% (active). As for `NC1=CC(=O)C(=O)c2ccccc21`, the figure is 48.7% (active); as for `Nc1ccc(S(=O)(=O)c2cc(O)c3ccccc3c2O)cc1`, 68.7% (active). As to `Cc1cccc(-n2c3nc(=O)[nH]c(=O)c-3cc3cc([N+](=O)[O-])ccc32)c1`, the inhibition was 46.6% (active). Consider `O=c1[nH]c2ccccc2n2c(-c3ccccc3)nnc12`, for which the inhibition is 58.5% (active). As for `O=C1C(Cl)=C(N2CCC(C(=O)O)CC2)C(=O)c2ccccc21`, the figure is 57.2% (active); as for `Cc1onc(-c2ccccc2)c1C(=O)NNC(=S)NC(=O)c1ccc(Br)cc1`, -56.7%; as for `Fc1ccc(N=C2NN=C(c3cc(F)ccc3F)CS2)cc1`, -132%. On to `CC(C)c1nc2oc3c(NCC4CCCO4)ncnc3c2c2c1COC(C)(C)C2` (configuration not stated), for which the inhibition is 62.8% (active).

On to `O=C1C(C2=C(O)c3ccccc3C2=O)=Nc2ccccc21`, for which the inhibition was -162%. With `CCc1ccc(S(=O)(=O)/N=C2\C=C(Nc3ccc(C(=O)O)cc3)C(=O)c3ccccc32)cc1`, the inhibition is 59.8% (active). On to `O=C1C(=O)c2c(C(=O)c3ccccc3)coc2-c2ccccc21`, for which the inhibition was 53.2% (active).

For the compound `CC(=NNc1nc2ccccc2o1)c1cc2ccccc2cn1`, the inhibition was -77.2%.

As for `CCOC(=O)c1c(C)[nH]c(C2=NNC(=Nc3ccc(OCC)cc3)SC2)c1C`, the inhibition was -122%.

On to `Clc1ccc(N=c2ssnc2Cl)nc1`, for which the inhibition is -79.7%. Regarding `Cn1c(-c2ccccc2)c(C(=O)CC#N)c2ccccc21`, the inhibition is -42%.
